Results published in PubChem BioAssay AID1974 (The Scripps Research Institute Molecular Screening Center, 2009).
Hit rate of the full screen: of about 300,000 compounds, about 3,200 (1.1%) were called active. Shown is part of a subset that was picked to be rich in actives. Values without a mark were called inactive.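 How the source made its calls: active means inhibition above the campaign mean inhibition plus 3 SD (cut at about 35% in these data); inactive means the rest.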

What follows are molecules tested against Glutathione S-transferase omega-1 (Homo sapiens) (UniProt P78417) (assay: inhibitors of recombinant GSTO1, primary screen, counter-screen for RBBP9 inhibitor project, biochemical, fluorescence polarization (AID 1974;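 further: 0% = GSTO1-1 with DMSO and 100% = wells lacking GSTO1-1 enzyme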)). Details: recombinant GSTO1, activity-based probe fluorescence polarization; at 5.96 µM; active compounds read high.
Chain of Glutathione S-transferase omega-1 (Homo sapiens) (P78417 whole entry, looked up): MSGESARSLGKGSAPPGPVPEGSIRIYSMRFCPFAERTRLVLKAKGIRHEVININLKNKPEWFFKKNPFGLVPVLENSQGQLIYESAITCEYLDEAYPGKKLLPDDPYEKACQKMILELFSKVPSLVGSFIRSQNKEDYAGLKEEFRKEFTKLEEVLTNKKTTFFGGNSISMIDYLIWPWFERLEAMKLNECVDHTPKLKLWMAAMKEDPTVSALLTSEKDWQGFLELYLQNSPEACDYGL
For `COc1ccc2oc(C(=O)N(CC(C)C)C3CCS(=O)(=O)C3)c(C)c2c1` (configuration not stated), the inhibition was -0.98%.
`CCc1nnc(NC(=O)CSc2nnc(Cc3ccccc3)n2-c2ccc(OC)cc2)s1` showed an inhibition of -0.09%.
In the case of `O=S(=O)(O)Oc1c[nH]c2ccccc12`, the inhibition is reported as 62.3% (active).
`CCc1nnc(NC(=O)CSc2nc(SC)ns2)s1` was tested, and the inhibition was 47.1% (active).
With `Cc1ccc(/C=C2/SC(=S)N(CCC(=O)NCCCN3CCOCC3)C2=O)cc1` the inhibition was 36.4% (active).
For `O=C(CCc1[nH]c2ccccc2c1Sc1ccccc1)N(CCO)CCO`, the inhibition was 3.25%.
In the case of `CC(C)(C)n1cnnc1Sc1ccc([N+](=O)[O-])cn1`, the inhibition is reported as 39.1% (active).
`Cn1ccsc1=NC(=O)c1cc(S(=O)(=O)N2CCOCC2)ccc1Cl` gave an inhibition of -4.31%.
With `O=C(Cc1c[nH]c2ccccc12)OCCOC(=O)Cc1c[nH]c2ccccc12` the inhibition was -2.78%.
In the case of `Cc1nc2ccccc2c(=O)n1-c1ccc(F)c(NC(=O)c2cccs2)c1`, the inhibition is reported as -6.66%.
`CC(NC(=O)COC(=O)c1cc(=O)[nH]c2ccccc12)c1ccccc1` (configuration not stated) showed an inhibition of -7.45%.
`O=c1cc(O)nc(SCc2ccccc2Cl)[nH]1` gave an inhibition of -11.3%.
`CCN(CC(=O)Nc1c(F)cccc1F)C(=O)CN1c2cccc3cccc(c23)S1(=O)=O` was tested, and the inhibition was 0.89%.
`Cc1onc(-c2c(F)cccc2Cl)c1C(=O)N(C)CC(=O)Nc1cccc(F)c1` was tested, and the inhibition was 6.99%.
Work on `COc1ccccc1CCC(=O)OCC(=O)N1CCN(S(=O)(=O)c2ccc(C)cc2C)CC1` yielded an inhibition of 8.7%.
`COc1ccc(N2CCN(S(=O)(=O)c3cc4c5c(c3)C(C)C(=O)N5CCC4)CC2)cc1` (configuration not stated) gave an inhibition of 8.18%.
`O=[N+]([O-])c1ccc(Sc2n[nH]c(-c3ccco3)n2)nc1` was tested, and the inhibition was 5.75%.
`O=C(Nc1cc(N2CCOCC2)ncn1)NC1(C(F)(F)F)Oc2ccc(Cl)cc2O1` (configuration not stated) was tested, and the inhibition was 57.4% (active).
Molecule `CCN(CC(=O)NCc1cccs1)C(=O)c1ccc(OC)c(S(=O)(=O)N2CCOCC2)c1` has an inhibition of 11.9%.
Work on `CCCCN(CCCC)CCC(O)c1cc2c(Cl)cc(Cl)cc2c2cc(C(F)(F)F)ccc12` (configuration not stated) yielded an inhibition of 7.04%.
For `COc1ccccc1CN1CC(C(=O)NCCc2cn[nH]c2)CCC1=O` (configuration not stated), the inhibition was -2.71%.
For `COc1ccc(-n2ncc3c(SCC(=O)NNC(C)=O)ncnc32)cc1`, the inhibition was -13%.
In the case of `COc1ccc(NS(=O)(=O)c2ccc(O)c(C(=O)OCC(=O)NC3CCCCC3)c2)cc1`, the inhibition is reported as -9.76%.
Molecule `CCOc1ccc(N2CC(C(=O)N/N=C/c3sccc3C)CC2=O)cc1` (configuration not stated) has an inhibition of 8.53%.
Work on `CCC(C)CCN1CCN=C1N(C)C` (configuration not stated) yielded an inhibition of 0.8%.
For `Cc1nn(-c2ccccc2)c(C)c1NC(=O)COc1ccc(Cl)cc1Cl`, the inhibition was 8.17%.
`CCOc1ccc(/C=C/C(=O)OCC(=O)c2ccccc2OC)cc1OC` gave an inhibition of -2.58%.
`CC(C)(C)OC(=O)c1c(N)n(CCCN2CCCC2=O)c2nc3ccccc3nc12` was tested, and the inhibition was 63.9% (active).
`Cc1ccc2c(c1)N(CC(=O)NCC1CCCO1)C(=O)CO2` (configuration not stated) gave an inhibition of -3.07%.
In the case of `CCOC(=O)N1CCC(NC(=O)CCc2ccccc2)CC1`, the inhibition is reported as -0.86%.
Work on `Cc1ccc(NC(=O)CN(C)C(=O)Cn2nnc(-c3ccccc3)n2)cc1` yielded an inhibition of 1.43%.
`Clc1ccc(C2=CSC3=Nc4cccc5cccc(c45)N23)cc1` was tested, and the inhibition was 58.2% (active).
In the case of `Cc1ccccc1NC(=O)COc1cccc2c1CCNC2=O`, the inhibition is reported as 0.64%.
In the case of `NC(=O)C1CCN(C(=O)c2cn(-c3ccccc3)nc2-c2cccnc2)CC1`, the inhibition is reported as 4.31%.
In the case of `Oc1cccc(/C=N/Nc2ccc(Cl)nn2)c1O`, the inhibition is reported as 73% (active).
With `O=S(=O)(NCCS(=O)(=O)N1CCN(c2ccccc2)CC1)c1ccc(F)cc1` the inhibition was -12.9%.
For `Cc1ccc(CSCC(=O)N(C)CC(=O)Nc2ccc(C)cc2)cc1`, the inhibition was -11.5%.
In the case of `Cc1ccsc1/C=N/Nc1ccc(Cl)nn1`, the inhibition is reported as -1.2%.
`CC(C)(C)c1ccc(C(=O)NCc2ccco2)cc1` gave an inhibition of -7.66%.
In the case of `O=C(Nc1ccc(S(=O)(=O)Nc2nccs2)cc1)c1cc(-c2ccncc2)nc2ccccc12`, the inhibition is reported as 44.3% (active).
In the case of `CCOC(=O)c1c(C)[nH]c(C(=O)OCC(=O)N2CCCC2=O)c1C`, the inhibition is reported as -4.82%.
`CN(C)CCN(C(=O)CN1C(=O)c2ccccc2C1=O)c1nc2cc3c(cc2s1)OCCO3` gave an inhibition of 1.93%.
With `COc1ccc2oc(=O)c(C(=O)NCc3ccccn3)cc2c1` the inhibition was 3.7%.
`NC(=O)NCCCC(=O)O` showed an inhibition of 6.89%.
`Cc1cc(C(=O)N/N=C/c2ccccc2[N+](=O)[O-])c(C)o1` showed an inhibition of -0.23%.
Molecule `O=C(Nc1ccccc1)O/N=C1\CCCCC1c1ccc([N+](=O)[O-])cc1[N+](=O)[O-]` (configuration not stated) has an inhibition of -4.23%.
With `O=C(c1ccncc1)N1CCN(S(=O)(=O)c2cc(C(F)(F)F)cc(C(F)(F)F)c2)CC1` the inhibition was 2.8%.
Work on `Cc1cccc(NS(=O)(=O)c2cc(Cl)ccc2Cl)n1` yielded an inhibition of -9.4%.
With `O=C(Cn1c(-c2ccccn2)nc2ccccc21)NCCN1CCOCC1` the inhibition was 98.3% (active).
`Cc1cccc(NC(=O)c2ccc(S(=O)(=O)N(C)CC3CCCO3)cc2)c1C` (configuration not stated) showed an inhibition of -5.06%.
Molecule `Nc1ccccc1/C=N\N=C/c1ccccc1N` has an inhibition of 8.02%.
In the case of `COc1ccccc1CCCNC(=O)C1CCC(=O)N(CCN2CCOCC2)C1` (configuration not stated), the inhibition is reported as 63.1% (active).
Work on `Cc1ccc(NC(=O)C2CC(=O)N(c3ccc4c(c3)OCCO4)C2)cc1S(=O)(=O)N1CCCCCC1` (configuration not stated) yielded an inhibition of 0.87%.
In the case of `CCC(C)N(C(=O)COC(=O)c1nc(Cl)ccc1Cl)C1CCS(=O)(=O)C1` (configuration not stated), the inhibition is reported as -3.44%.
With `CCCC(=O)Nc1ncnc2c1ncn2[C@@H]1O[C@@H]2OP(=O)(O)OC[C@H]2[C@H]1OC(=O)CCC` the inhibition was -0.48%.
Molecule `CCOCCn1[nH]c2ccccc2c1=O` has an inhibition of 1.49%.
With `Cc1cc(O)c(Sc2ccccc2)c(=O)o1` the inhibition was 10.2%.
